Source: PubChem BioAssay
Active and inactive are the calls of the source.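 The calls were made as follows, unless noted: active = fluorescence slope after compound addition differing from the mean of all screened samples at 99.7% confidence, in either direction; inactive = the rest.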

Legend:
[1] = inhibitors of TNFa-induced NFkB p65 translocation, primary screen, imaging, HUVEC, MLSMR starter and 10KST1 sets (AID 438;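 active = inhibition above 20% together with a positive visual image hit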;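 also: compound added about 3h40 before a 20 min TNFalpha stimulation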;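 as to inhibition: signal is the nuclear over cytoplasmic p65 intensity ratio per well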); details: HUVEC TNFa-induced p65 nuclear translocation; cell count: measured here: nuclei count (cytotoxicity indicator), at 2.08 µM; inhibition: at 2 µM, stronger effect = higher value, 0% TNFa-plus-vehicle, 100% no-TNFa wells
[2] = inhibitors of mutant huntingtin aggregation, primary screen, imaging, exon1htt(103Q)mCFP cells, high-content imaging (AID 483;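 active = visual image review flags a hit and inhibition of aggregation exceeds 20%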;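 also: compound exposure lasted 3 days before fixation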;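 as to nuclei count: percent of the per-plate median nuclei count of sample wells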); details: exon1htt(103Q)mCFP cell line, aggregate imaging, at 2 µM; inhibition of aggregation: stronger effect = higher value; nuclei count: measured here: cell count, toxicity
[3] = inhibitors of E-selectin induction by TNFa, primary screen, imaging, HUVEC, immunofluorescence, MLSMR starter and 10KST1 sets (AID 487;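 active = visually confirmed hit in the image check and inhibition above 20%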;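 as to inhibition: signal is fraction of cell area covered by stained E-selectin grains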;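 as to nuclei count: 100% = median nuclei count of all wells on the same plate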); details: HUVEC TNFalpha-induced E-selectin immunofluorescence imaging, at 2 µM; inhibition: stronger effect = higher value; nuclei count: measured here: cell number, toxicity
[4] = biological target: Voltage-gated potassium channel subunit beta-2 (Rattus norvegicus) (UniProt P62483); experiment: KvBeta enzyme negative modulators, primary screen, biochemical, NADPH fluorescence (AID 622;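 active = fluorescence slope higher than the sample average by over 3 SD, cut at about -0.22 in these data, passing the limit was not always enough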;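 also: slope of raw intensity against log time taken from 70 to 1610 s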); details: recombinant KvBeta, 4-cyanobenzaldehyde reduction, at 10 µM, stronger effect = higher value
[5] = biological target: Voltage-gated potassium channel subunit beta-2 (Rattus norvegicus) (UniProt P62483); experiment: KvBeta positive modulators, primary screen, biochemical, NADPH fluorescence (AID 623;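 active = NADPH fluorescence slope more negative than the mean of all samples by about 3 SD, 99.7% confidence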;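 also: fluorescence intensity change per second fitted from 20 to 320 s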); details: Recombinant KvBeta, NADPH fluorescence decrease slope, 10 min; at 10 µM; stronger effect = lower value
[6] = biological target: Alpha-2C adrenergic receptor (Homo sapiens) (UniProt P18825); experiment: modulators of alpha2C/GIRK thallium flux, primary screen, cell-based, HEK293 alpha2C/GIRK1/2 (AID 624); details: thallium flux BTC fluorescence, at 10 µM, actives lie on both sides;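 also: slope of fluorescence ratio to pre-addition baseline per second over 15 to 24 s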
[7] = inhibitors of Sendai virus-induced IRF3 signaling, primary screen, TLR/RLR signaling modifier project, cell-based, Sendai virus stimulus, luciferase, 10K MLSCN set (AID 602276;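 active = inhibition at or above 50% at 10 µM; inactive = inhibition below 50%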;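 also: firefly luciferase from ISG56 promoter only with Renilla not read in this screen; 0% = Sendai virus plus DMSO and 100% = medium plus DMSO without virus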); details: HEK293 RL24 IRF3 luciferase reporter, at 10 µM, stronger effect = higher value
[8] = inhibitors of poly I:C-induced TLR3 signaling, primary screen, cell-based, poly I:C stimulus, luciferase, 10K MLSCN set (AID 602277;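 active = inhibition of the reporter signal at or above 50%; inactive = inhibition below 50%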); details: HEK293-TLR3 RL24 IRF3 luciferase reporter, at 10 µM, stronger effect = higher value

Sequence of Alpha-2C adrenergic receptor (Homo sapiens) (P18825 whole entry, looked up): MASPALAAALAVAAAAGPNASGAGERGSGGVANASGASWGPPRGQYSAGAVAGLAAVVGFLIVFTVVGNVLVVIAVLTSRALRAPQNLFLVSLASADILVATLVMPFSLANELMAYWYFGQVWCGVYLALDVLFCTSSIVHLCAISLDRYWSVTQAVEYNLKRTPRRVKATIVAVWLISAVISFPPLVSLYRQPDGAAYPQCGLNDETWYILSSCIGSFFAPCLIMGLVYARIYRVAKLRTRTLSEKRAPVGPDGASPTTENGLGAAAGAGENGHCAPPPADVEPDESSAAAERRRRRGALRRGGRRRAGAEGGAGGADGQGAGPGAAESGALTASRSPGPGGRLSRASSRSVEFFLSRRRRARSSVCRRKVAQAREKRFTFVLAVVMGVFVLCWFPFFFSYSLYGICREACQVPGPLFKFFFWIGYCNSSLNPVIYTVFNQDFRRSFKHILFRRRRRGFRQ
Sequence of Voltage-gated potassium channel subunit beta-2 (Rattus norvegicus) (P62483 whole entry, looked up): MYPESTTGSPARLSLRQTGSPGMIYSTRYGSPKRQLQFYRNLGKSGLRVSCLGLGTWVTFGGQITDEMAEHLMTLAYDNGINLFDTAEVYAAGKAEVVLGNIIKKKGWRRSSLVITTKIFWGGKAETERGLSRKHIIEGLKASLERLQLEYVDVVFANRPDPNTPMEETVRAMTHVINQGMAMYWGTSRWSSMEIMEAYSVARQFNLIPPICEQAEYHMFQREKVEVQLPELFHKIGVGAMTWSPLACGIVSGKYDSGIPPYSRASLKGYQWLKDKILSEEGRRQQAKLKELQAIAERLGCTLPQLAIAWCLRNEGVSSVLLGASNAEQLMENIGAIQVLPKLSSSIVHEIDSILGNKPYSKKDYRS

Structure (SMILES)	cell count [1]	inhibition [1]	inhibition of aggregation [2]	nuclei count [2]	inhibition [3]	nuclei count [3]	fluorescence slope [4]	NADPH fluorescence slope [5]	slope [6]	inhibition [7]	inhibition [8]
Cc1ccc(NCC(O)C(O)C(O)CO)cc1C (stereo not drawn)	516	0.6% (inactive)	1.3% (inactive)	115%	-52.4% (inactive)	128%	-0.455 (inactive)	5.8e-07 (inactive)	0.00562 (inactive)	8.39% (inactive)	8.99% (inactive)
CCc1nnc(-n2nc(C)cc2-c2ccccc2)n1N	648	-2.4% (inactive)	0.6% (inactive)	104%	-20.7% (inactive)	109%	-0.551 (inactive)	2.6e-05 (inactive)	0.00642 (inactive)	15.3% (inactive)	22.1% (inactive)
[O-][n+]1c2ccc3nonc3c2nn1-c1ccccc1Cl	340	8.5% (inactive)	-11.3% (inactive)	111%	-21.9% (inactive)	118%	-0.507 (inactive)	-5.7e-05 (inactive)	0.0043 (inactive)	0.797% (inactive)	-2.81% (inactive)
COc1ccc(NC(=O)C2CCCN(S(=O)(=O)c3cccc4cccnc34)C2)cc1OC (stereo not drawn)	551	-2.6% (inactive)	-0.5% (inactive)	104%	-24.3% (inactive)	109%	-0.559 (inactive)	8e-06 (inactive)	0.007 (inactive)	14.2% (inactive)	24.7% (inactive)
CCN(CCCNS(=O)(=O)c1ccc2c(c1)oc(=O)n2C)c1cccc(C)c1	740	-0.6% (inactive)	-22.6% (inactive)	110%	-21.3% (inactive)	102%	-0.574 (inactive)	9.4e-07 (inactive)	0.00612 (inactive)	18.1% (inactive)	32.9% (inactive)
N#Cc1nc(-c2ccco2)oc1N1CCN(c2cccc(Cl)c2)CC1	744	-7.5% (inactive)	20.8% (inactive)	123%	-75.1% (inactive)	109%	-0.334 (inactive)	2.4e-05 (inactive)	0.00657 (inactive)	8.62% (inactive)	-3.74% (inactive)
CCN(c1c(C)n(C)n(-c2ccccc2)c1=O)S(C)(=O)=O	614	11.6% (inactive)	3.3% (inactive)	104%	-98.2% (inactive)	145%	-0.58 (inactive)	-3.6e-05 (inactive)	0.00621 (inactive)	23.1% (inactive)	24.6% (inactive)
COc1ccc(NC(=O)CC2Sc3ncnn3C2=O)cc1 (stereo not drawn)	632	-5% (inactive)	-9.2% (inactive)	128%	-65.3% (inactive)	126%	-0.567 (inactive)	-4e-05 (inactive)	0.0059 (inactive)	8.74% (inactive)	16.8% (inactive)
Cn1c(=O)c(C(=O)Nc2cccnc2)c(O)c2ccccc21	632	5.5% (inactive)	0.5% (inactive)	128%	-74% (inactive)	112%	-0.479 (inactive)	-4.8e-05 (inactive)	0.0062 (inactive)	-29.2% (inactive)	-42.3% (inactive)
COCCCNC(=O)CCn1c(=O)c2ccccc2n(CC(=O)Nc2ccc(C)cc2C)c1=O	689	-7.3% (inactive)	-6.5% (inactive)	102%	-48.2% (inactive)	111%	-0.502 (inactive)	-1.8e-05 (inactive)	0.00709 (inactive)	8.73% (inactive)	19% (inactive)
C=CCN1C(=O)CS/C1=N/c1nccs1	785	-8.5% (inactive)	3.5% (inactive)	107%	-5.5% (inactive)	101%	-0.459 (inactive)	-1.1e-05 (inactive)	0.00406 (inactive)	15.5% (inactive)	14.3% (inactive)
Cc1nc(C)c(C(=O)C2=C(O)C(=O)N(CCN3CCOCC3)C2c2ccco2)s1 (stereo not drawn)	244	-3.2% (inactive)	0.6% (inactive)	86.3%	-2.9% (inactive)	104%	-0.388 (inactive)	-2.3e-06 (inactive)	0.00517 (inactive)	11% (inactive)	6.93% (inactive)
COc1ccc(C(=O)Cn2nnc(-c3cccs3)n2)cc1	368	-7% (inactive)	27.6% (inactive)	89.5%	-0.6% (inactive)	100%	-0.407 (inactive)	-4.9e-05 (inactive)	0.00512 (inactive)	-2.35% (inactive)	-30.5% (inactive)
CCOc1cc(NC(=O)c2ccco2)c(OCC)cc1NC(=O)Cc1cccc(OC)c1	592	-14.5% (inactive)	-4.3% (inactive)	107%	22.4% (inactive)	102%	-0.397 (inactive)	-5.1e-05 (inactive)	0.00431 (inactive)	-6.51% (inactive)	-45.9% (inactive)
CCCN1CC23C=CC(O2)C(C(=O)O)C3C1=O (stereo not drawn)	833	-8.7% (inactive)	-27.3% (inactive)	109%	-58.4% (inactive)	124%	-0.518 (inactive)	-8.6e-07 (inactive)	0.00688 (inactive)	6.27% (inactive)	15.9% (inactive)
CN(CCCNC(=O)c1cn(C)c2ccc(S(=O)(=O)N(C)C)cc2c1=O)c1ccccc1	596	-4.5% (inactive)	-18.9% (inactive)	37.6%	39.4% (inactive)	94.2%	-0.582 (inactive)	-7.6e-06 (inactive)	0.00499 (inactive)	15.4% (inactive)	7.91% (inactive)
Cc1cc(C(=O)CSc2nc3ccccc3[nH]2)c(C)n1C	659	5.3% (inactive)	7.6% (inactive)	113%	-82.7% (inactive)	123%	-0.59 (inactive)	-5.2e-05 (inactive)	0.00445 (inactive)	-46.8% (inactive)	-155% (inactive)
CCOC(=O)C1CCN(C(=O)COc2ccc(Cl)cc2Cl)CC1	705	-5.1% (inactive)	8% (inactive)	103%	4.3% (inactive)	104%	-0.613 (inactive)	-1.6e-05 (inactive)	0.00593 (inactive)	3.61% (inactive)	14.2% (inactive)
Cc1ccc(-c2nnc(SCC(=O)N3c4ccccc4NC(=O)C3(C)C)n2N)cc1	809	-0.7% (inactive)	-26.4% (inactive)	93.6%	-92% (inactive)	120%	-0.361 (inactive)	-2.3e-05 (inactive)	0.00498 (inactive)	-12.6% (inactive)	-5.26% (inactive)
CCCNC(=O)NC(C(=O)OC)C12CC3CC(CC(C3)C1)C2 (stereo not drawn)	308	-6.2% (inactive)	19.6% (inactive)	76.7%	-52.3% (inactive)	123%	-0.321 (inactive)	-1.6e-05 (inactive)	0.00242 (inactive)	12.2% (inactive)	23.2% (inactive)
N#CC1=C(N)Oc2c(ccc3cccnc23)C1c1cccnc1 (stereo not drawn)	749	7.3% (inactive)	4.4% (inactive)	89%	-67.8% (inactive)	130%	-0.469 (inactive)	-2e-05 (inactive)	0.0058 (inactive)	47.8% (inactive)	45.8% (inactive)
CC(C)C1C2=C(CC(C)(C)CC2=O)ON1c1ccccc1 (stereo not drawn)	444	0.5% (inactive)	9.1% (inactive)	86.8%	-51.2% (inactive)	115%	-0.476 (inactive)	-4.4e-05 (inactive)	0.0045 (inactive)	14.4% (inactive)	16.5% (inactive)
O=C(O)CN1C(=O)CNC1=O	249	8.5% (inactive)	-1.9% (inactive)	60.7%	-66.2% (inactive)	119%	-0.519 (inactive)	9.8e-06 (inactive)	0.00529 (inactive)	3.07% (inactive)	24% (inactive)
Cc1cccc(C(=O)N2CCC(n3nnc4cc(F)ccc43)CC2)c1	695	-12.5% (inactive)	-26.4% (inactive)	101%	13.4% (inactive)	106%	-0.325 (inactive)	-2e-05 (inactive)	0.0067 (inactive)	5.99% (inactive)	6.27% (inactive)
CC1=C(C(N)=O)C(c2ccncc2)n2nc(-c3ccccc3Cl)nc2N1 (stereo not drawn)	617	0% (inactive)	5.7% (inactive)	92.1%	-1.2% (inactive)	109%	-0.528 (inactive)	-2.9e-05 (inactive)	0.00735 (inactive)	3.63% (inactive)	21.9% (inactive)
Cc1nc2sc(C(c3cccs3)N3CCC(C(N)=O)CC3)c(O)n2n1 (stereo not drawn)	625	-3.9% (inactive)	-7.5% (inactive)	105%	-47.4% (inactive)	120%	-0.565 (inactive)	-4.6e-05 (inactive)	0.00644 (inactive)	14.6% (inactive)	32.7% (inactive)
COc1cc2c(cc1OC)C(C)N(C(=O)Cn1ncc3c1-c1ccccc1OC3)CC2 (stereo not drawn)	697	-4.8% (inactive)	-21.5% (inactive)	114%	-39.6% (inactive)	117%	-0.587 (inactive)	-3.4e-05 (inactive)	0.008 (inactive)	7.96% (inactive)	17.3% (inactive)
CCOC(=O)c1cc(C(C)(C)C)oc1CN	667	-1% (inactive)	1.2% (inactive)	98.7%	-1.1% (inactive)	102%	-0.495 (inactive)	-4.4e-05 (inactive)	0.00475 (inactive)	15.2% (inactive)	21.7% (inactive)
